Experimental findings from PubChem BioAssay (NCATS) are described below.

The nature of test [1]: MultiTox-Fluor Cytotoxicity Assay - LYMP1-003 - Live Cells (AID 962).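 Also: cells exposed to compound for 16 hours at 37 °C; cytotoxic hits lower the live-cell protease signal.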 In short, it runs like this: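 Live-cell protease activity (GF-AFC substrate, 405/510 nm, 60 min at room temperature) after 16 h, 37 C compound exposure of human lymphoblastoid LYMP1-003 cells; concentration-response fitted to the Hill equation for AC50.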
Test [2] can be described thus: Cell Viability - LYMP1-003 - Assay at 24 hr (AID 963). Also: potency is read from the fitted curve at half-maximal effect. In short, it runs like this:
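Concentration-response qHTS: ATP loss measured by CellTiter-Glo luminescence after 24 h compound exposure at 37 C. Cells were LYMP1-003 human lymphoblastoid, 2500 per well. AC50 derived via standard Hill equation modeling.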

The nature of test [3]: Cell Viability - LYMP1-003 - Assay at 40 hr (AID 964). Also: nearly all actives have a fitted effect of over 60% in size. Also: potency is read from the fitted curve at half-maximal effect. In short, it runs like this:
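Viability is taken as cellular ATP, read by CellTiter-Glo luminescence after 40 h of compound exposure at 37 C. Cells: human lymphoblastoid line LYMP1-003 at 2500/well; AC50 values derived by Hill-equation fitting of concentration-response data.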

The nature of test [4]: Cell Viability - LYMP2-003 (AID 965).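 Also: cells exposed to compounds for 24 h before reading; nearly all actives have a fitted effect of over 50% in size.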 Also: potency is read from the fitted curve at half-maximal effect. In short, it runs like this:
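Human lymphoblastoid LYMP2-003 cells, 2500/well, exposed to compounds for 24 h at 37 C in complete medium. Viability read as intracellular ATP by CellTiter-Glo luminescence; AC50 from Hill-equation fits of qHTS concentration-response data.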

Test [5] in a line: Cell Viability - LYMP2-004 (AID 966). Also: nearly all actives have a fitted effect of over 65% in size. Also: potency is read from the fitted curve at half-maximal effect. In short, it runs like this:
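AC50 values come from Hill modelling of concentration-dependent loss of intracellular ATP, measured by CellTiter-Glo luminescence. Human LYMP2-004 lymphoblastoid cells (2500/well) were exposed to compound for 24 h at 37 C.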

A short description of test [6]: Cell Viability - LYMP2-005 (AID 967). Also: potency is read from the fitted curve at half-maximal effect. In short, it runs like this:
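Human lymphoblastoid LYMP2-005 cells, 2,500 per well in complete medium, rested 5 h at 37C then compound-treated 24 h at 37C. Intracellular ATP read by CellTiter-Glo luminescence after 30 min at room temperature; AC50 from Hill-equation fits of concentration-response data.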

A short description of test [7]: Cell Viability - LYMP2-009 (AID 968). Also: nearly all actives have a fitted effect of over 55% in size. Also: potency is read from the fitted curve at half-maximal effect.
The nature of test [8]: Cell Viability - LYMP2-011 (AID 969). Also: nearly all actives have a fitted effect of over 60% in size. Also: potency is read from the fitted curve at half-maximal effect. In short, it runs like this: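 Cytotoxicity qHTS with ATP content as read-out: lymphoblastoid cells (2500/well) exposed to compound for 24 h at 37 C, then luciferase luminescence measured. Concentration-response data fitted with the standard Hill equation to give AC50.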
Test [9] in a line: Cell Viability - LYMP2-013 (AID 970). Also: nearly all actives have a fitted effect of over 55% in size. Also: potency is read from the fitted curve at half-maximal effect. In short, it runs like this: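 qHTS cytotoxicity: ATP-dependent luminescence (CellTiter-Glo, 30 min room temperature) read after 24 h compound exposure at 37 C of 2500 LYMP2-013 lymphoblastoid cells per well. Concentration-response fitted with Hill equation to give AC50.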
Test [10] can be described thus: Cell Viability - LYMP2-015 (AID 971). Also: nearly all actives have a fitted effect of over 55% in size. Also: potency is read from the fitted curve at half-maximal effect. In short, it runs like this: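 Cytotoxicity readout: decrease in intracellular ATP (CellTiter-Glo luminescence) in 2500 LYMP2-015 lymphoblastoid cells/well after 24 h compound exposure at 37 C. Concentration-response data fitted with the standard Hill equation to give AC50.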

Results filed as inconclusive are left out. Activity calls are given as the source filed them. Calls follow the shape of the dose curve; as a rule, active = well fitted curve in the direction sought with a large enough effect; inconclusive = small, poorly fitted or top-dose-only effect, or another doubt; inactive = no such curve, though single readings can be large; an effect the other way counts as inactive or inconclusive.

On to `CC[C@H]1OC(=O)[C@H](C)[C@@H](O[C@H]2C[C@@](C)(OC)[C@@H](O)[C@H](C)O2)[C@H](C)[C@@H](O[C@@H]2O[C@H](C)C[C@H](N(C)C)[C@H]2O)[C@](C)(O)C[C@@H](C)CN(C)[C@H](C)[C@@H](O)[C@]1(C)O`, for which the compound was classed as inactive in test [1]. For the same compound, the Potency entry in [2], in test [3], in test [4], in test [5], in test [6] and in [7] was “inactive” throughout. Also, the Potency result in test [8], in [9] and in [10] was “inactive” throughout.

In the case of `CO/N=C(/C(=O)N[C@@H]1C(=O)N2C(C(=O)O)=C(COC(N)=O)CS[C@H]12)c1ccco1`, in test [1], the compound was classed as inactive. The Potency result in [2], in [3], in test [4], in [5], in test [6] and in test [7] was “inactive” throughout. For the same compound, the Potency entry in test [8], in [9] and in [10] was “inactive” in each case.

`C=C1C(CCl)(CCl)C2(Cl)C(Cl)C(Cl)C1(Cl)C2(Cl)Cl` (configuration not stated): the result in test [1] was inactive. Further, the Potency is 50.1 µM (active) in [2]; 50.1 µM (active) in test [4]; 39.8 µM (active) in test [5]; 39.8 µM (active) in test [7]; 50.1 µM (active) in [8]; 50.1 µM (active) in test [9]. The Potency in test [10] was 39.8 µM (active).

Turning to `CC/C=C\C/C=C\C/C=C\CCCCCCCC(=O)O`, in test [1], the compound was classed as inactive. Besides, the Potency result in test [2] was “inactive”. The Potency in test [4] was 39.8 µM (active); in test [7] it was 50.1 µM (active); in [10], 50.1 µM (active).

Consider `CCCCC`, for which the compound was classed as inactive in test [1]. In addition, the Potency entry in [2], in test [3], in [4], in test [5], in [6] and in [7] was “inactive” throughout. The Potency entry in test [8], in [9] and in test [10] was “inactive” throughout.

For the compound `O=c1n(CC2CO2)c(=O)n(CC2CO2)c(=O)n1CC1CO1` (configuration not stated), the compound was called inactive in test [1]. Also, the Potency was 39.8 µM (active) in [2]; 15.8 µM (active) in test [3]; 31.6 µM (active) in test [4]; 20 µM (active) in test [6]; 39.8 µM (active) in test [7]; 39.8 µM (active) in test [8]. The results for the Potency in [9] and in [10] were 50.1 µM (active) and 39.8 µM (active), respectively.

On to `CC(C)O`, for which the outcome in [1] was inactive. In addition, the Potency entry in test [2], in test [3], in test [4], in test [5], in [6] and in test [7] was “inactive” each time. Further, the Potency result in [8], in test [9] and in [10] was “inactive” each time.

`O.O.O.O.O.O.O.O=S(=O)([O-])[O-].[Co+2]`: in test [1], the compound was classed as inactive. Moreover, the Potency entry in test [2], in [4] and in [9] was “inactive” each time.

On to `CCOC(C)OCC`, for which the compound was classed as inactive in test [1]. The Potency result in [2], in test [3], in [4], in [5], in test [6] and in [7] was “inactive” throughout. The Potency result in test [8], in test [9] and in [10] was “inactive” throughout.

For the compound `Cc1ncc[nH]1`, the compound was classed as inactive in test [1]. For the same compound, the Potency result in test [2], in test [3], in [4], in [5], in test [6] and in test [7] was “inactive” each time. Moreover, the Potency entry in test [8], in test [9] and in test [10] was “inactive” each time.

`ClC(Cl)Cl`: the outcome in [1] was inactive. The Potency entry in test [2], in [3], in test [4], in [5], in test [6] and in [7] was “inactive” each time. For the same compound, the Potency entry in test [8], in [9] and in [10] was “inactive” each time.

In the case of `C[C@H](CCC(=O)O)[C@H]1CC[C@H]2[C@@H]3CC[C@@H]4C[C@H](O)CC[C@]4(C)[C@H]3C[C@H](O)[C@]12C`, the compound was called inactive in test [1]. The Potency result in [2], in test [3], in test [4], in [5], in test [7] and in test [8] was “inactive” each time. Also, the Potency entry in test [9] and in [10] was “inactive” throughout.

As for `NCCN`, in test [1], the result was inactive. For the same compound, the Potency result in test [2], in [3], in test [4], in [5], in [6] and in test [7] was “inactive” throughout. Besides, the Potency result in test [8], in test [9] and in test [10] was “inactive” each time.

Take `NC(N)=O`: the compound was called inactive in [1]. The Potency result in test [2], in test [3], in test [4], in [5], in [6] and in test [7] was “inactive” each time. The Potency entry in test [8], in test [9] and in [10] was “inactive” each time.

For `C[C@H]1O[C@@H](O[C@H]2[C@@H](O)C[C@H](O[C@H]3[C@@H](O)C[C@H](O[C@H]4CC[C@@]5(C)[C@H](CC[C@@H]6[C@@H]5C[C@@H](O)[C@]5(C)[C@@H](C7=CC(=O)OC7)CC[C@]65O)C4)O[C@@H]3C)O[C@@H]2C)C[C@H](O)[C@@H]1O`, the Potency in [2] is 0.251 µM (active); in test [3] it was 0.158 µM (active).

As to `COC(=O)c1ccccc1O`, in test [1], the outcome was inactive. The Potency entry in [2], in [3], in [4], in test [5], in test [6] and in test [7] was “inactive” in each case. The Potency result in test [8], in test [9] and in test [10] was “inactive” throughout.

As to `OC[C@H]1O[C@@H]2O[C@H]3[C@H](O)[C@@H](O)[C@@H](O[C@H]4[C@H](O)[C@@H](O)[C@@H](O[C@H]5[C@H](O)[C@@H](O)[C@@H](O[C@H]6[C@H](O)[C@@H](O)[C@@H](O[C@H]7[C@H](O)[C@@H](O)[C@@H](O[C@H]1[C@H](O)[C@H]2O)O[C@@H]7CO)O[C@@H]6CO)O[C@@H]5CO)O[C@@H]4CO)O[C@@H]3CO`, the result in [1] was inactive. Besides, the Potency result in test [2], in test [3], in test [4], in test [5], in [6] and in test [7] was “inactive” throughout. For the same compound, the Potency entry in [8], in test [9] and in test [10] was “inactive” in each case.

With `CC1=CCC2CC1C2(C)C` (configuration not stated), in test [1], the result was inactive. Moreover, the Potency result in test [2], in test [3], in test [4], in test [5], in test [6] and in test [7] was “inactive” in each case. In addition, the Potency entry in test [8], in test [9] and in [10] was “inactive” throughout.

Regarding `Cc1ccc(S(=O)(=O)O)cc1C`, the result in [1] was inactive. The Potency result in test [2], in [3], in test [4], in test [5], in [6] and in test [7] was “inactive” in each case. For the same compound, the Potency entry in [8], in test [9] and in [10] was “inactive” in each case.
